ChEMBL document CHEMBL3988442, “University of Dundee, Small-Polar-MMV Screening Library” (2021)
In all, about 66,000 compounds went through this assay and about 960 (1.5%) showed an effect of 50% or more. For the sample, strong results were picked, then their nearest neighbours and some compounds at random.

Tested on: Trypanosoma brucei
Experiment: Trypanosoma brucei 72 hour study
Type: functional, organism-based
Design: scale not given: in the data most compounds retested in dose-response had high values

SMILES	Percent Effect (30.3 µM, […]) [%]	Percent Effect (30 µM, 30.03 µM) [%]
CCCNC(=O)c1cc2c(c3ccccc3n2C)n1C(=O)N(C)C	27.2	
CN1CCCc2c1nc1c(c2N)CCCC1.O=C(O)C(=O)O	6.357	
O=C(O)c1cc(/C=C/c2ccc3ccccc3c2)ncn1		17.56
CCC[C@@H]1CN(Cc2cc(C#N)n(C)c2C)C[C@H]1NS(C)(=O)=O		0.9985
Cc1c[nH]c(CN2CCC3(CCCN(Cc4ccc(F)c(F)c4)C3)C2)n1 (centres undefined)		12.03
CCN1CC[C@@]2(C(=O)Nc3ccccc3)CCN(S(C)(=O)=O)CC[C@@H]12.O=C(O)C(F)(F)F		-16.54
COc1ccc(NC(=O)CCc2c(C)nc3cc(O)nn3c2C)cn1		73.91
CN(C)C[C@@H]1CCC[C@@H]2CN(c3ncccn3)C[C@@H]21.O=C(O)C(F)(F)F	-12.16	
Fc1cccc(CN2CCOC3(COCCN(CC4CC4)C3)C2)c1.O=C(O)C(F)(F)F.O=C(O)C(F)(F)F (centres undefined)	-50.27	
CC(C)C1CN(c2cccc(C#N)n2)CCCN1CC1CC1 (centres undefined)	-2.966	
COc1ccc(C)cc1NC(=O)Nc1cnc(N2CCN(C)CC2)nc1		53.87
O=C(O)C(F)(F)F.O=C([C@@H]1CC[C@@H]2[C@@H](CCN2c2ccncn2)O1)N1CCCCO1	-55.7	
CCn1ccnc1C1CCN(Cc2cccc(Cl)c2)CC1		-40.4
NC(=O)c1ccccc1NC(=O)CCN1CCN(c2ccccc2)CC1		4.761
COc1ccccc1CC1CCCN(CCC#N)C1 (centres undefined)		-5.815
CCNc1ccnc(N2Cc3cnc(CC(C)C)nc3C2)n1		7.855
Cn1ccnc1C(=O)N[C@@H]1CN(CC2CCOCC2)[C@@H]2CCCO[C@@H]21.O=C(O)C(F)(F)F	-79.05	
Cc1cc(C)nc(N2CCc3ccc(OC(F)F)cc3C2)n1	70.84	
CCN1C[C@@H]2[C@@H](OC)CCN(S(=O)(=O)c3ccccc3F)[C@@H]2C1.O=C(O)C(F)(F)F		30.94
CNCC(=O)N1CCCC1c1cncc(Oc2ccc(F)cc2)n1.Cl (centres undefined)	-5.938	
CC(C)Nc1oc(-c2ccc(S(=O)(=O)N(C)C)o2)nc1C#N		-8.182
CC(C)(C)OC(=O)NCCc1csc(N2CCCC2)n1		63.65
Cc1cnn(CCNCc2nc(CNC(=O)c3ccccc3)no2)c1	55.13	
Cc1nc(CN2CCCC(N(C)CC3CCCC3)C2)no1 (centres undefined)	-21.28	
